Out of some 5,500 compounds screened, about 2,000 (36%) were called active. Another 18% or so got no clear call; they are omitted. No stated cut-off is given here; in the data, active means normalized growth mostly below about 0.91 (no sharp cut-off); inconclusive means no clear call, values can overlap the other calls; inactive means mostly above about 0.92. The list shows a part of the results.
Assay: chemical genetic growth profiling, strain panel (AID 1159580);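 further: tested at 20 µM; growth read once vehicle control cultures reached saturation at 30 °C; 1 = growth at the plate median or of vehicle wells; lower values mean less growth of the strain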
Settings: growth OD

Measured: normalized growth

NS(=O)(=O)c1cc2c(cc1Cl)NC(CSCc1ccccc1)=NS2(=O)=O
inactive: S. cerevisiae deletion strains, locus YJR075W, strain HOC1, active compounds read low 0.971 | S. cerevisiae deletion strains, locus YKL009W, strain mrt4, active compounds read low 0.99 | S. cerevisiae deletion strains, locus YKL068W, active compounds read low 0.988 | S. cerevisiae deletion strains, locus YKL085W, strain MDH1 (second series), active compounds read low 0.998 | S. cerevisiae deletion strains, locus YKL085W, strain MDH1, active compounds read low 0.998 | S. cerevisiae deletion strains, locus YKL160W, strain elf1, active compounds read low 1.01 | S. cerevisiae deletion strains, locus YKL190W, strain CNB1, active compounds read low 0.987 | S. cerevisiae deletion strains, locus YKR001C, strain vps1, active compounds read low 0.982 | S. cerevisiae deletion strains, locus YKR026C, strain gcn3, active compounds read low 1.02 | S. cerevisiae deletion strains, locus YKR091W, strain srl3, active compounds read low 1.02 | S. cerevisiae deletion strains, locus YLL001W, strain dnm1, active compounds read low 1.03 | S. cerevisiae deletion strains, locus YLL026W, active compounds read low 1.02 | S. cerevisiae deletion strains, locus YLL041C, strain sdh2, active compounds read low 1.02 | S. cerevisiae deletion strains, locus YLR027C, strain aat2, active compounds read low 1.02 | S. cerevisiae deletion strains, locus YLR039C, strain RIC1, active compounds read low 1.05 | S. cerevisiae deletion strains, locus YLR058C, strain SHM2, active compounds read low 0.982 | S. cerevisiae deletion strains, locus YLR102C, strain apc9, active compounds read low 0.986 | S. cerevisiae deletion strains, locus YLR113W, strain HOG1, active compounds read low 0.97 | S. cerevisiae deletion strains, locus YLR221C, strain rsa3, active compounds read low 1.02 | S. cerevisiae deletion strains, locus YLR258W, strain gsy2, active compounds read low 0.994 | S. cerevisiae deletion strains, locus YLR262C, strain YPT6 (second series), active compounds read low 1.05 | S. cerevisiae deletion strains, locus YLR262C, strain YPT6, active compounds read low 1.04 | S. cerevisiae deletion strains, locus YLR268W, strain sec22, active compounds read low 0.992 | S. cerevisiae deletion strains, locus YLR320W, strain mms22, active compounds read low 0.976 | S. cerevisiae deletion strains, locus YLR330W, strain CHS5, active compounds read low 0.987 | S. cerevisiae deletion strains, locus YLR342W, strain FKS1 (second series), active compounds read low 1.01 | S. cerevisiae deletion strains, locus YLR342W, strain FKS1, active compounds read low 1.02 | S. cerevisiae deletion strains, locus YLR357W, strain rsc2, active compounds read low 1.02 | S. cerevisiae deletion strains, locus YLR370C, strain arc18, active compounds read low 1.01 | S. cerevisiae deletion strains, locus YLR371W, strain rom2, active compounds read low 0.974 | S. cerevisiae deletion strains, locus YLR384C, strain iki3, active compounds read low 1.02 | S. cerevisiae deletion strains, locus YLR418C, strain cdc73, active compounds read low 0.994 | S. cerevisiae deletion strains, locus YML016C, strain PPZ1, active compounds read low 0.987 | S. cerevisiae deletion strains, locus YML032C, strain rad52, active compounds read low 0.995 | S. cerevisiae deletion strains, locus YML120C, strain ndi1, active compounds read low 1.04 | S. cerevisiae deletion strains, locus YML124C, strain tub3, active compounds read low 0.995 | S. cerevisiae deletion strains, locus YMR058W, strain fet3, active compounds read low 1.02 | S. cerevisiae deletion strains, locus YMR078C, strain ctf18, active compounds read low 0.983 | S. cerevisiae deletion strains, locus YMR125W, strain sto1, active compounds read low 1.01 | S. cerevisiae deletion strains, locus YMR129W, active compounds read low 1.03 | S. cerevisiae deletion strains, locus YMR205C, strain PFK2, active compounds read low 1.02 | S. cerevisiae deletion strains, locus YMR223W, strain ubp8, active compounds read low 0.985 | S. cerevisiae deletion strains, locus YMR231W, strain pep5, active compounds read low 1.01 | S. cerevisiae deletion strains, locus YMR263W, strain SAP30, active compounds read low 0.977 | S. cerevisiae deletion strains, locus YMR307W, strain GAS1, active compounds read low 0.971 | S. cerevisiae deletion strains, locus YNL067W, strain RPL9B, active compounds read low 0.959 | S. cerevisiae deletion strains, locus YNL071W, strain lat1, active compounds read low 0.978 | S. cerevisiae deletion strains, locus YNL153C, strain GIM3, active compounds read low 0.966 | S. cerevisiae deletion strains, locus YNL183C, strain NPR1, active compounds read low 0.909 | S. cerevisiae deletion strains, locus YNL209W, strain ssb2, active compounds read low 1 | S. cerevisiae deletion strains, locus YNL233W, strain BNI4, active compounds read low 0.958 | S. cerevisiae deletion strains, locus YNL248C, strain rpa49, active compounds read low 1 | S. cerevisiae deletion strains, locus YNL250W, strain rad50, active compounds read low 0.978 | S. cerevisiae deletion strains, locus YNL271C, strain bni1, active compounds read low 0.998 | S. cerevisiae deletion strains, locus YNL298W, strain CLA4, active compounds read low 0.982 | S. cerevisiae deletion strains, locus YNL307C, strain MCK1, active compounds read low 0.983 | S. cerevisiae deletion strains, locus YNL322C, strain KRE1 (second series), active compounds read low 1.02 | S. cerevisiae deletion strains, locus YNL322C, strain KRE1, active compounds read low 0.994 | S. cerevisiae deletion strains, locus YNR049C, strain mso1, active compounds read low 1.02 | S. cerevisiae deletion strains, locus YNR052C, strain pop2, active compounds read low 0.981 | S. cerevisiae deletion strains, locus YOL012C, strain htz1 0.861 | S. cerevisiae deletion strains, locus YOL147C, strain pex11, active compounds read low 0.985 | S. cerevisiae deletion strains, locus YOR001W, strain rrp6, active compounds read low 1.04 | S. cerevisiae deletion strains, locus YOR061W, strain CKA2, active compounds read low 1 | S. cerevisiae deletion strains, locus YOR069W, strain VPS5, active compounds read low 0.987 | S. cerevisiae deletion strains, locus YOR070C, strain gyp1, active compounds read low 1 | S. cerevisiae deletion strains, locus YOR080W, strain dia2, active compounds read low 1.03 | S. cerevisiae deletion strains, locus YOR083W, strain WHI5, active compounds read low 1.05 | S. cerevisiae deletion strains, locus YOR106W, strain vam3, active compounds read low 1.03 | S. cerevisiae deletion strains, locus YOR136W, strain idh2, active compounds read low 0.979 | S. cerevisiae deletion strains, locus YOR144C, strain elg1, active compounds read low 0.987 | S. cerevisiae deletion strains, locus YOR184W, strain ser1, active compounds read low 0.985 | S. cerevisiae deletion strains, locus YOR231W, strain MKK1, active compounds read low 0.959 | S. cerevisiae deletion strains, locus YOR265W, strain rbl2, active compounds read low 1.01 | S. cerevisiae deletion strains, locus YOR270C, strain vph1, active compounds read low 1.05 | S. cerevisiae deletion strains, locus YOR290C, strain snf2, active compounds read low 1.01 | S. cerevisiae deletion strains, locus YOR316C, strain cot1, active compounds read low 0.973 | S. cerevisiae deletion strains, locus YPL051W, strain arl3, active compounds read low 1.02 | S. cerevisiae deletion strains, locus YPL078C, strain atp4, active compounds read low 1.06 | S. cerevisiae deletion strains, locus YPL106C, strain sse1, active compounds read low 0.973 | S. cerevisiae deletion strains, locus YPL240C, strain hsp82, active compounds read low 1.01 | S. cerevisiae deletion strains, locus YPL256C, strain CLN2, active compounds read low 0.935 | S. cerevisiae deletion strains, locus YPR119W, strain clb2, active compounds read low 0.98 | S. cerevisiae deletion strains, locus YPR141C, strain kar3, active compounds read low 0.973 | S. cerevisiae deletion strains, locus YPR163C, strain tif3, active compounds read low 0.982 | S. cerevisiae deletion strains, locus YPR167C, strain met16, active compounds read low 0.989 | S. cerevisiae deletion strains, strain wtn01, active compounds read low 0.967 | S. cerevisiae strains, strain wild type, active compounds read low 0.992
